# Test results reported in PubChem BioAssay (Tox21).
# Several values for one entry are separate records, joined by “and”; a condition that tells them apart may be missing. Equal values may be shown once. A number with no mark means an inactive call. Records with an inconclusive call do not appear. Entries that show only a call come without a potency. Activity calls are given as the source filed them. Calls come from the whole dose curve; as a rule, active = well fitted curve in the direction sought with a large enough effect in the repeat runs; inconclusive = weak or mixed curves; inactive = no such curve, though single readings can be large; an effect the other way counts as inactive or inconclusive.
# Tests used:
# [1] = qHTS RealTime-Glo MT Cell Viability Assay in HEK293 cells - 16 hour (AID 1224872); note: top concentration of the series differs between compounds; nearly all actives have a fitted effect of over 50% in size
# How it was run: (§1)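 Viability tracked continuously by luminescence as live cells reduce a prosubstrate for NanoLuc; HEK293 cells preincubated 5 h, compound-treated at 37 C, and read at 0, 8, 16, 24, 32 and 40 h.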
# [2] = qHTS RealTime-Glo MT Cell Viability Assay in HEK293 cells - 40 hour (AID 1224874); conditions: RealTime-Glo luminescence; max response: stronger effect = lower value; note: nearly all actives have a fitted effect of over 50% in size; note: potency is the fitted concentration of half-maximal effect
# How it was run: (§2)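 Kinetic, non-lysing viability readout. Seed HEK293 (600/well) with reagent, incubate 5 h at 37 C/5% CO2, pin 23 nL compound in DMSO, incubate at 37 C, read luminescence at 0, 8, 16, 24, 32, 40 h.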
# [3] = A CellTox Green Cytotoxicity Assay to monitor cytotoxicity in HEK293 cells - 24 hour (AID 1224875); note: series mostly up to about 77 µM; nearly all actives have a fitted effect of over 45% in size
# How it was run: (§3)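 Real-time, in one plate: 600 HEK293 cells/well with dead-cell DNA dye, pinned compound after 5 h, 37 C incubation over 40 h; viable cells give no appreciable fluorescence.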
# [4] = A CellTox Green Cytotoxicity Assay to monitor cytotoxicity in HepG2 cells - 16 hour (AID 1224876); note: nearly all actives have a fitted effect of over 45% in size; note: potency is the fitted concentration of half-maximal effect
# How it was run: (§4)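 Cytotoxicity was tracked as dead-cell DNA fluorescence in HepG2 cells treated with test compounds at 37 C; each time-point value comes from one kinetic series spanning 0, 8, 16, 24, 32 and 40 h.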
# [5] = A CellTox Green Cytotoxicity Assay to monitor cytotoxicity in HepG2 cells - 24 hour (AID 1224878); note: nearly all actives have a fitted effect of over 45% in size; note: potency is the fitted concentration of half-maximal effect
# How it was run: as §4
# [6] = A CellTox Green Cytotoxicity Assay to monitor cytotoxicity in HepG2 cells - 40 hour (AID 1224879); note: nearly all actives have a fitted effect of over 40% in size; note: potency is the fitted concentration of half-maximal effect
# How it was run: as §4
# [7] = qHTS RealTime-Glo MT Cell Viability Assay in HEK293 cells - 0 hour (AID 1224880); note: top concentration of the series differs between compounds; nearly all actives have a fitted effect of over 45% in size
# How it was run: as §2
# [8] = A CellTox Green Cytotoxicity Assay to monitor cytotoxicity in HEK293 cells - 32 hour (AID 1224881); note: nearly all actives have a fitted effect of over 40% in size; note: potency is the fitted concentration of half-maximal effect
# How it was run: as §3
# [9] = A CellTox Green Cytotoxicity Assay to monitor cytotoxicity in HepG2 cells - 0 hour (AID 1224882); note: nearly all actives have a fitted effect of over 35% in size; note: potency is the fitted concentration of half-maximal effect
# How it was run: as §4
# [10] = A CellTox Green Cytotoxicity Assay to monitor cytotoxicity in HepG2 cells - 32 hour (AID 1224883); note: nearly all actives have a fitted effect of over 50% in size; note: potency is the fitted concentration of half-maximal effect
# How it was run: as §4
# [11] = A CellTox Green Cytotoxicity Assay to monitor cytotoxicity in HEK293 cells - 8 hour (AID 1224884); note: nearly all actives have a fitted effect of over 35% in size
# How it was run: as §3
# [12] = qHTS RealTime-Glo MT Cell Viability Assay in HEK293 cells - 24 hour (AID 1224886); note: nearly all actives have a fitted effect of over 50% in size; note: potency is the fitted concentration of half-maximal effect
# How it was run: as §1
# [13] = A CellTox Green Cytotoxicity Assay to monitor cytotoxicity in HEK293 cells - 16 hour (AID 1224888); note: nearly all actives have a fitted effect of over 35% in size
# How it was run: as §3
# [14] = qHTS RealTime-Glo MT Cell Viability Assay in HepG2 cells - 0 hour (AID 1224889); note: nearly all actives have a fitted effect of over 50% in size; note: potency is the fitted concentration of half-maximal effect
# How it was run: (§5)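 Viability was tracked continuously by NanoLuc luminescence from prosubstrate reduced by living HepG2 cells, at successive time points over 40 h of compound exposure. Cells with reagent were preincubated 5 h at 37 °C before compound addition.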
# [15] = A CellTox Green Cytotoxicity Assay to monitor cytotoxicity in HepG2 cells - 8 hour (AID 1224890); note: nearly all actives have a fitted effect of over 45% in size; note: potency is the fitted concentration of half-maximal effect
# How it was run: as §4
# [16] = qHTS RealTime-Glo MT Cell Viability Assay in HepG2 cells - 8 hour (AID 1224873); note: nearly all actives have a fitted effect of over 55% in size
# How it was run: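 Real-time viability: cells seeded at 600 per well together with NanoLuc and cell-permeant prosubstrate, compounds added after 5 h incubation. Luminescence tracked at 0, 8, 16, 24, 32 and 40 h of exposure.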
# [17] = qHTS RealTime-Glo MT Cell Viability Assay in HepG2 cells - 32 hour (AID 1224877); note: nearly all actives have a fitted effect of over 55% in size; note: potency is the fitted concentration of half-maximal effect
# How it was run: as §5
# [18] = qHTS RealTime-Glo MT Cell Viability Assay in HepG2 cells - 16 hour (AID 1224885); note: nearly all actives have a fitted effect of over 50% in size
# How it was run: as §5
# [19] = qHTS RealTime-Glo MT Cell Viability Assay in HEK293 cells - 8 hour (AID 1224887)
# How it was run: as §2
Compound,Potency [1],max response [2],Potency [3],Potency [4],Potency [5],Potency [6],Potency [7],Potency [8],Potency [9],Potency [10],Potency [11],Potency [12],Potency [13],Potency [14],Potency [15],Potency [16],Potency [2],Potency [17],Potency [18],Potency [19]
CCOC(=O)c1nc(C(Cl)(Cl)Cl)n(-c2ccc(Cl)cc2Cl)n1,inactive,-11.5%,inactive,inactive,inactive,inactive,inactive,inactive,inactive,inactive,inactive,inactive,inactive,inactive,inactive,,,,,
CCCCCCC[N+](CC)(CC)CCCCc1ccc(Cl)cc1,,,inactive,26.8 µM (active),26.8 µM (active),23.9 µM (active),inactive,5.35 µM (active),inactive,23.9 µM (active),inactive,,inactive,inactive,inactive,inactive,1.9 µM (active),23.9 µM (active),,
Cc1cc(C2CCCCC2)n(O)c(=O)c1,,,inactive,inactive,inactive,,inactive,inactive,inactive,,,,inactive,inactive,inactive,inactive,,inactive,inactive,
Oc1ccc(C2(c3ccc(O)cc3)CC3CC2C2CCCC32)cc1 (centres undefined),,,,inactive,inactive,,inactive,,inactive,,,41.9 µM (active),inactive,inactive,inactive,inactive,41.9 µM (active),inactive,inactive,
Cc1cc(O)c(Cl)c(C)c1Cl,inactive,-27.6%,,,54.9 µM (active),49 µM (active),inactive,,inactive,,,inactive,,inactive,,,,inactive,inactive,inactive
Nc1nc2ccccc2n1Cc1ccc(F)cc1,,,inactive,inactive,,23.9 µM (active),,inactive,inactive,,,,inactive,,inactive,inactive,,inactive,inactive,inactive
COc1cc(-c2nc(NC(=O)c3cc4cc(C)cc(C)c4n3CC(=O)O)sc2CCC2CCCCC2)c(OC)cc1Cl,,,inactive,,,44.9 µM (active),inactive,inactive,44.9 µM (active),,,40 µM (active),inactive,,40 µM (active),,,40 µM (active),,inactive
O=CC=C(c1ccccc1)c1ccccc1,,,,inactive,inactive,inactive,inactive,,inactive,,inactive,17.5 µM (active),inactive,inactive,inactive,inactive,17.5 µM (active),inactive,,
Fc1ccc(C(c2ccc(F)cc2)N2CCN(C/C=C/c3ccccc3)CC2)cc1,,,inactive,inactive,inactive,inactive,inactive,,inactive,inactive,,,inactive,inactive,inactive,,,,,
CCC1OCC(COc2ccc(Oc3ccccc3)cc2)O1 (centres undefined),,,inactive,inactive,inactive,inactive,inactive,inactive,inactive,inactive,inactive,,inactive,inactive,inactive,inactive,,inactive,inactive,
CCCC1O[C@@H]2C[C@H]3[C@@H]4CCC5=CC(=O)C=C[C@]5(C)[C@H]4[C@@H](O)C[C@]3(C)[C@]2(C(=O)CO)O1 (some centres undefined),,,inactive,inactive,inactive,49 µM (active),,inactive,inactive,inactive,inactive,,inactive,7.77 µM (active) and 7.76 µM (active),inactive,inactive,24.6 µM (active) and 43.6 µM (active),inactive,inactive,
CC(=O)S[C@@H]1CC2=CC(=O)CC[C@]2(C)[C@H]2CC[C@@]3(C)[C@@H](CC[C@@]34CCC(=O)O4)[C@H]12,,,inactive,inactive,,54.9 µM (active),inactive,inactive,inactive,54.9 µM (active),,,inactive,inactive,inactive,,,,,
